The source of these data is ChEMBL document CHEMBL4513216, “Probing the Open Global Health Chemical Diversity Library for Multistage-Active Starting Points for Next-Generation Antimalarials” (ACS Infect Dis, 2020).

In all, about 68,000 compounds went through this assay and about 2,700 (4%) showed an effect of 50% or more. Shown is part of a subset that was picked to be rich in strong results.

The subject of this test is Plasmodium berghei. Description: Screen against P. berghei liver stage (PbLuc), transformed with Luciferase, at 2uM. The test is classed as functional, HepG2. The following applies: tested at 2 uM.
Turning to `COc1ccc(-c2cnc(CN3CCn4c(C)nnc4C3)o2)cc1`, the INHIBITION was -19.76%.
The same measure for `Cc1nonc1CN(C)Cc1c[nH]nc1-c1ccc(F)cc1F`: 2.59%; for `CC(C)NC(=O)[C@@H]1CC[C@@H]2[C@@H](CCN2Cc2cn(C)c3ccccc23)O1`: 29.43%.
The same measure for `Cc1cc(C)n(CC2(CNC(=O)C(c3ccccc3F)N(C)C)CC2)n1` (stereo unspecified): 55.85%; for `Cc1ccc(C2NC(=O)c3cc(C(C)C)sc3N2)cc1` (stereo unspecified): 46.98%.
`CC(C)=CCN1CCN(CCCc2ccccc2)[C@H]2CS(=O)(=O)C[C@H]21`: the INHIBITION came out at 7.29%.
The same measure for `CN(C)[C@@H]1CCN(C(=O)Cc2cccs2)[C@H]1Cc1ccncc1`: -23.59%; for `O=C1CC(NS(=O)(=O)c2ccc(F)c(Cl)c2)CN1` (stereo unspecified): -15.08%.
The same measure for `COc1cc2[nH]c(=O)c(CN3CCC[C@H]3CO)cc2c(OC)c1OC`: 63.1%; for `O=C(CCCN1CCOC1=O)Nc1cnn(-c2ccccc2Cl)c1`: -16.28%.
The same measure for `CN(C)c1cc(NCc2cnc3n2CCN(CC2CC2)CC3)ncn1`: 34.04%; for `N#Cc1cccc(CN2Cc3nccn3CC(CN3CCCC3)C2)c1` (stereo unspecified): 32.04%; for `Cc1nccn1-c1nccnc1C1CCN(Cc2ccc(F)cc2)CC1`: -42.32%.
Regarding `O=C1N(Cc2ccccn2)C[C@H]2CN(C3CCOCC3)CCN12`, the INHIBITION amounted to -8.59%.
With `O=C(NCCNS(=O)(=O)c1cccc(Cl)c1)C1CCCO1` (stereo unspecified), the INHIBITION was determined as 1.27%.
Consider `COCCCNc1ncc(-c2cccc(F)c2)c(-c2nccn2C)n1`, for which the INHIBITION is on record as -18.57%.
With `O=C(COc1coc(CN2CCOCC2)cc1=O)Nc1ccccc1F`, the INHIBITION was 64.35%.
The same measure for `O=S(=O)(N1CCCC1)N1CC(c2ccnc(Nc3ccccn3)n2)C1`: 17.72%.
The same measure for `CC(C)n1nc(Cn2cccc2)c2c1CN(Cc1ccoc1)C2`: 51.4%.
Take `NC(=O)C(NC(=O)COC1CCCCC1)c1ccccc1` (stereo unspecified): the INHIBITION is given as 35.94%.
The same measure for `CN(C)c1ccc(C(=O)N2CCN(Cc3cscn3)CC2)cn1`: 19.18%; for `COCc1ccccc1NC(=O)NC(C)c1ccc(C)o1` (stereo unspecified): 53.19%.
In the case of `CC(C)(C)Cc1nnc(NCc2cccc(C#N)c2)o1`, the INHIBITION amounted to 31.51%.
Turning to `c1cncc(COCC2CN(Cc3cccnc3)Cc3ccnn3C2)c1` (stereo unspecified), the INHIBITION stood at 56.78%.
On to `CCn1c(CN(C)C(=O)c2ccc(OC)nc2)nc2ccccc21`, for which the INHIBITION is -33.03%.
The same measure for `Cc1nc(C(=O)N2CC[C@@]3(C[C@H](NS(C)(=O)=O)CCO3)C2)cs1`: 60.79%; for `Cc1cc(C)n(CC2(CNC(=O)C(c3ccc(F)cc3)N(C)C)CC2)n1` (stereo unspecified): -4.04%.
On to `Cc1nc(CN(C)c2nccc(C(F)(F)F)n2)cs1`, for which the INHIBITION came to 60.13%.
Turning to `COc1ccc(CN2CCC3(CCCN(c4ncc(F)cn4)C3)C2)cc1` (stereo unspecified), the INHIBITION is -50.35%.
`CC(C)NC(=O)NCc1nnc2n1C(C(=O)N(C)C)CC2` (stereo unspecified): the INHIBITION is on record as 24.34%.
With `Cc1cc(C(F)(F)F)n2nc(C3CCCN3C3CCSCC3)cc2n1` (stereo unspecified), the INHIBITION is given as 36%.
The same measure for `O=C(c1ccc(Cl)s1)N1CCCn2nc(CN3CC[C@H](F)C3)cc2C1`: -13.81%; for `CC(CNC(=O)N1CCN(CC(F)F)CC1)Cc1cccs1` (stereo unspecified): -47.2%; for `Cc1cc(N(C)C)nc(N2CCN(Cc3nccn3C)CC2)n1`: 50.61%.
The same measure for `Cc1ccc(CN(Cc2ccccn2)C(=O)[C@H]2CC[C@@H](N)C2)s1`: 26.74%.
The same measure for `COCCN1C(=O)CC(N2CCN(c3ccc(F)cc3)CC2)C1=O` (stereo unspecified): 39.9%; for `COCCO[C@H]1CCN(C(=O)c2ccsc2)[C@H]1Cc1cnn(C)c1`: -10.92%; for `CCc1ccc(CN(C)Cc2nc(COc3ccccc3)no2)nc1`: 64.2%.
Take `O=C(NCCc1cscn1)c1coc(CN2CCOCC2)c1`: the INHIBITION is listed as -0.28%.
As for `O=C(CCO)N[C@H]1CN(CC2CCC2)C[C@@H]1c1ccccc1`, the INHIBITION was found to be 75.86%.
The same measure for `Cc1cnc(NCc2cnn(C)c2)nc1-c1cnn(C)c1`: 10.13%; for `c1ccc(Cn2cc3c(n2)C(CNCc2ccco2)OCC3)nc1` (stereo unspecified): 15.96%; for `CN(C)C(=O)N1CCN(C(=O)CCc2ccccc2)[C@H]2CS(=O)(=O)C[C@H]21`: -93.14%.
The same measure for `CN(C)CCC1CCN(Cc2ccn(C)c(=O)c2)CC1`: 16.84%; for `Cc1nccc([C@H]2C[C@@H]3CCN(S(=O)(=O)N(C)C)C[C@H]3O2)n1`: 21.33%.
The same measure for `O=C(NC1CC1)[C@H]1CN(Cc2ccc3c(c2)OCO3)C[C@H]2OCC[C@@H]12`: -0.18%; for `COCC(C)NC(=O)CCCn1cnc2ccccc2c1=O` (stereo unspecified): 51.36%; for `c1cncc(CN2CCC(c3ccc4c(c3)OCO4)CC2)c1`: 17.24%.
Regarding `COCCC(=O)N1CC[C@H]2O[C@@H](C)C[C@H]2C1`, the INHIBITION is given as 26.31%.
As for `CC(C)(C)n1ncc2c1NC(=O)CC2c1ccc(C#N)cc1` (stereo unspecified), the INHIBITION worked out at 7.42%.
As to `Cc1nc(Cn2c(=O)cnc3ccccc32)n(C)n1`, the INHIBITION is -48.07%.
For the compound `Cc1cc(NCCc2nnc(N)s2)nc(-c2ccccc2)n1`, the INHIBITION worked out at 7.02%.
The same measure for `O=C(c1c[nH]c(=O)cn1)N1C[C@H]2CC[C@@H](C1)N(Cc1ccccc1)C2`: 24.51%; for `COc1cccc(C(=O)NCCCN2CCc3ccccc3C2)c1OC`: 51.32%; for `Cc1noc(C)c1C(=O)NCC(c1ccsc1)N(C)C` (stereo unspecified): -12.82%.
The same measure for `COCCN1CCC(Cc2cnc(-c3ccccc3C(=O)O)cn2)CC1`: 20.44%.
The same measure for `CCOCC(O)CN1CCN(C(=O)c2ccc(OC)cc2)CC1` (stereo unspecified): 2.8%.
As to `CCCN(CCc1ccccn1)C(=O)CCc1cnn(C)c1`, the INHIBITION is -46.85%.
The same measure for `Cc1cc(-c2cc(C3CCOC3)c(C#N)c(N)n2)ccc1Cl` (stereo unspecified): 21.33%; for `CC(C)c1ccc(OCC(=O)NS(=O)(=O)c2cccnc2)cc1`: -1.85%; for `O=C(CN1CCOC1=O)N1CCC2(CCc3ccccc32)CC1`: 55.36%.
With `CS(=O)(=O)N1CCC[C@H]1c1ncnn1-c1ccc2c(c1)OCO2`, the INHIBITION is given as -13.17%.
Turning to `CC(NC(=O)COc1cccc[n+]1[O-])C1CC1` (stereo unspecified), the INHIBITION is given as 25.69%.
The same measure for `O=C(NCCN1CCCCC1)c1ccoc1`: 6.12%; for `CS(=O)(=O)NCC(=O)N[C@H]1CN(CC2CC2)C[C@@H]1c1ccccc1`: 48.93%.
The same measure for `CC(=O)N1CC(C)CN(C(=O)c2cccnc2C)c2ccccc21` (stereo unspecified): -5.98%.
